Assay results: PubChem BioAssay AID1458 (National Center for Advancing Translational Sciences (NCATS), 2008)
Among all 210,000 compounds or so, about 5,900 (2.8%) were called active. Inconclusive results (about 5%) are left out. The sample holds actives, similar compounds and a random draw of the others, so the mix is not that of the screen. Calls come from the whole dose curve; as a rule, active = well fitted activation curve with a large enough effect; inconclusive = small, poorly fitted or top-dose-only effect; inactive = no such curve, though single readings can be large or run the other way.

Test: qHTS Assay for Enhancers of SMN2 Splice Variant Expression; note: nearly all actives have a fitted effect of over 55% in size; for activity change, positive = activation: % of control where 0% means no effect
Details: HEK293 SMN2-luciferase splicing reporter, luminescence, 30-36 h; series mostly up to 46.1 µM; activity change, positive = activation: at the top concentration
Summary of the method: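 qHTS luciferase splicing reporter: luminescence rises when SMN2 exon 7 is included in transfected HEK293 cells. Compound exposure lasted 30-36 h at 37C, with 4.5 mM final sodium butyrate as control, followed by a ONE-Glo read.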
Potency is the fitted concentration of half-maximal effect.

Activity change, positive = activation, inactive:
CCc1ccc(NC(=O)Cn2c(=O)n(CCC(=O)NCc3ccc4c(c3)OCO4)c(=O)c3ccccc32)cc1 0.862%
Cc1ccccc1-n1c(=O)c2ccccc2n(Cc2ccc(F)cc2)c1=O -3.73%
CCOc1ccc(NC(=O)c2c(NC(=O)Cc3ccccc3)sc3c2CCCCC3)cc1 0.873%
Cc1ccc(C(C(=O)NCc2ccco2)N(CC2CCCO2)C(=O)Cn2nnc3ccccc32)cc1 (stereo unspecified) -6.37%
COCCNC(=O)C(c1ccc(C)o1)N(Cc1ccccc1)C(=O)Cn1nnc2ccccc21 (stereo unspecified) 17.9%
O=C(Cn1c(=O)n(-c2ccc(F)cc2)c(=O)c2sc3ccccc3c21)NC1CCCC1 -12.8%
Cc1ccc(-n2ncc3c(=O)n(Cc4cccc(C(F)(F)F)c4)cnc32)cc1C 0.0711%
CC(C)c1ccc(Cn2c(COc3ccccc3)nc3ccccc32)cc1 -1.83%
O=C(Cn1c(COc2ccccc2)nc2ccccc21)Nc1cc(Cl)c(Cl)cc1Cl -1.19%
Cc1cc(C)c2oc(C(=O)Nc3ccc(S(=O)(=O)Nc4nccc(C)n4)cc3)cc(=O)c2c1 13.5%
O=C(CN1C(=O)COc2ccc(S(=O)(=O)N3CCCCCC3)cc21)N1CCN(c2cccc(C(F)(F)F)c2)CC1 -1.59%
Cc1nc(N2CCCCC2)sc1C=O 25%
O=C(Nc1nc2cc3c(cc2s1)OCCO3)c1cccc(S(=O)(=O)N2CCOCC2)c1 -46.1%
Cc1ccc(C(=O)Nc2ccc(OCc3cc(=O)n4c(C)csc4n3)cc2)cc1 -4.42%
CCNC(=O)Cn1nc(C)n2c(cc3c(OC)cccc32)c1=O -2.9%
COC(=O)c1ccccc1NC(=O)c1ccc2c(=O)n3c(nc2c1)CCCCC3 0.0369%
Cc1cc([N+](=O)[O-])ccc1NC(=O)C1CCCO1 (stereo unspecified) -8.2%
O=C(Nc1nc2ccc(S(=O)(=O)N3CCCC3)cc2s1)C1CCCO1 (stereo unspecified) 25.8%
O=C(Nc1cc(-c2nc3ccccc3o2)ccc1Cl)c1cc([N+](=O)[O-])ccc1N1CCOCC1 7.04%
CN1c2ccccc2-c2nc3ccccc3n2C1c1ccco1 (stereo unspecified) -14.7%
CN(c1nc2ccccc2n2c(-c3ccco3)nnc12)S(=O)(=O)c1ccccc1 -3.62%
COC(=O)CC1Oc2ccccc2-n2cc(-c3ccccc3)nc21 (stereo unspecified) -12.5%
COc1cccc(N2CCN(S(=O)(=O)c3cc(Br)cc4c3N(C(=O)C3CC3)CC4)CC2)c1 -2.18%
CCC1CCCCN1C(=O)Cn1c(=O)n(CCCCCC(=O)NCc2ccccc2)c(=O)c2sccc21 (stereo unspecified) -5.86%
Cc1ccc(C(=O)Nc2ccc(OCc3cc(=O)n4c5c(sc4n3)CCCC5)cc2)cc1 1.24%
CCCCCn1c(CCNC(=O)c2ccc(F)cc2)nc2ccccc21 -27.6%
Cn1c(CN2CCOCC2)nc2cc(NC(=O)c3ccc(Cl)cc3)ccc21 -66.9%
COc1ccc(C2Sc3ccccc3NC3=C2C(=O)c2ccccc23)c(OC)c1OC (stereo unspecified) 7.57%
COCC(=O)N=Nc1c(O)[nH]c2ccccc12 16.4%
Cc1cccc(N(CC(=O)N=Nc2c(O)[nH]c3ccccc23)S(C)(=O)=O)c1C 4.36%
COc1ccccc1CNC(=O)C(Cc1ccccc1)NS(=O)(=O)c1ccc2c(c1)oc(=O)n2C (stereo unspecified) 4.66%
Cc1c(Cl)cnc(NC(=O)COC(=O)c2ccc(S(=O)(=O)NCc3ccco3)cc2)c1Cl 3.97%
C/C(=N\NC(=O)COc1c(C)cccc1C)c1cccs1 -0.888%
O=C(NC1CCC(O)CC1)c1ccc(S(=O)(=O)NCc2ccco2)cc1 (stereo unspecified) 13%
C/C(=N\NS(=O)(=O)c1ccc(Br)cc1)c1cccs1 -8.27%
Cc1cccc(C(CC(=O)NCC2(c3ccccc3)CCCC2)c2ccccc2)c1O (stereo unspecified) -50.4%
CCOc1ccccc1CNCc1c(C(=O)O)c(C)n(Cc2ccc(C)cc2)c1C 2.44%
O=S(=O)(NCC(c1ccccc1)N1CCc2ccccc21)c1ccccc1 (stereo unspecified) -3.77%
COc1ccc(S(=O)(=O)Nc2cc3c(C(=O)OC(C)C)c(C)oc3c3ccccc23)cc1 4.13%
Cc1cc2oc(C(=O)N(Cc3ccc(Cl)cc3)Cc3ccco3)c(C)c2cc1Cl 8.31%
COc1ccccc1C(=O)Nc1c(C(=O)Nc2ccc(C)cc2)oc2ccccc12 5.31%

Potency, active:
CC(C)CNC(=O)c1cc(-c2ccc(Br)cc2)on1 12.6 µM
CCOc1ccc(OCc2cccc(C(=O)N(CC)CC)c2)cc1 5.01 µM
O=C(NCc1ccc(F)cc1)c1ccc2nc(N3CCCCC3)sc2c1 4.47 µM
O=C(Nc1ccccc1)c1cc2ccccc2[nH]1 11.2 µM
Cn1c(-c2ccco2)nc2cc3ccccc3cc21 2.51 µM
O=C(Nc1ccc(Oc2ccccc2)cc1)c1ccco1 15.8 µM
Cc1nc2cc(NCc3cccs3)ccc2n1C 7.94 µM
Cc1ccc(-n2c(C)cc(C(=O)CSc3nnc4ccccn34)c2C)cc1 2.24 µM
Cc1ccc2nc(-c3ccc(NC(=O)CN(C)S(=O)(=O)c4ccccc4)cc3)sc2c1 1 µM
CC(=O)Nc1ccc(/C=N/NC(=O)c2cccs2)cc1 17.8 µM
